Experimental data taken from PubChem BioAssay.

test: inhibitors of Sendai virus-induced IRF3 signaling, primary screen, TLR/RLR signaling modifier project, cell-based, Sendai virus stimulus, luciferase, 10K MLSCN set (AID 602276); settings: HEK293 RL24 IRF3 luciferase reporter, at 10 µM, stronger effect = higher value;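 active means inhibition at or above 50% at 10 µM; inactive means inhibition below 50%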;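 further: firefly luciferase from ISG56 promoter only with Renilla not read in this screen; 0% = Sendai virus plus DMSO and 100% = medium plus DMSO without virus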

inhibition, inactive:
CC(C)(C)NC(=O)CSc1nnc(-c2ccccn2)n1-c1ccccc1 -7.01%
O=C(COC(=O)c1cncc(Br)c1)NCCC1=CCCCC1 1.87%
COc1ccc(S(=O)(=O)Nc2ccccc2OC)cc1C 16.7%
Nc1nc2n(n1)C(c1cccc(Br)c1)CC(c1ccc(F)cc1)N2 (configuration not stated) 2.63%
O=C(NC1CCCCC1)N(Cc1ccccc1)Cc1ccco1 -9.22%
O=C(O)CCn1[nH]c(=O)ccc1=O 21.4%
COc1ccc(C(=O)Nc2ccccc2C(=O)NCCN2CCOCC2)cc1 -23.4%
CCc1ccccc1NC(=O)CCc1nc(-c2ccc(C)cc2)no1 14.1%
Cc1cc(NS(=O)(=O)c2ccc(NC(=O)Nc3ccc4c(c3)OCO4)cc2)no1 -9.3%
CCOC(=O)c1ccc(NC(=O)CSCc2ccco2)cc1 1.64%
Cc1cc(NC(=O)CSc2nccn2-c2ccc(F)cc2)no1 13.6%
O=C(COC(=O)C1CC1)c1c[nH]c2ccccc12 -49.1%
O=C(CCS(=O)(=O)c1cccc2nonc12)Nc1cccc2c1CCCC2 -1.97%
COc1cccc(NC(=O)N(Cc2ccco2)C(C)c2cccs2)c1 (configuration not stated) 11%
Cc1csc2ncc(C(=O)N3CCc4ccccc43)c(=O)n12 11.1%
c1ccc(-c2ccccc2OCCn2cncn2)cc1 2.95%
COc1ccc(NC(=O)CN(c2ccc(C)cc2)S(C)(=O)=O)c(OC)c1 4.75%
